This is part of a sample that, as a whole, favours compounds with a hit. Of some 79,000 tested, about 15% had one in any assay. A number with no mark means an inactive call. Active and inactive are the calls of the source. Cut-off read from the data, not from the text of the source: active = growth inhibition above about 70%; inactive = the rest.
What was measured:
[1] = NCI Yeast Anticancer Drug Screen. Data for the rad50 strain (AID 155);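 note: 0% = growth of vehicle-only cultures of the same strain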; conditions: S. cerevisiae rad50 strain growth inhibition; at 50.0 µM; active compounds read high
Method in brief: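 Cells are treated with compound, grown, and their growth is then scored against vehicle-only cultures of the same repair-deficient yeast strain.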

[2] = NCI Yeast Anticancer Drug Screen. Data for the mec2-1 strain (AID 157); conditions: S. cerevisiae mec2-1 strain, at 50.0 µM, active compounds read high
Method in brief: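 Test agents were screened against the mec2-1 yeast strain, with defined DNA repair or cell cycle alteration. Growth was scored as inhibition against vehicle-only controls.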

[3] = NCI Yeast Anticancer Drug Screen. Data for the sgs1 mgt1 strain (AID 161);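 note: 0% = growth of cultures given vehicle only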; conditions: S. cerevisiae sgs1 mgt1 strain, at 50.0 µM, active compounds read high
Method in brief: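 Mutant yeast exposed to compound; growth scored against vehicle-only wells.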

[4] = NCI Yeast Anticancer Drug Screen. Data for the cln2 rad14 strain (AID 165);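 note: 0% = growth equal to vehicle treated cultures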; conditions: S. cerevisiae cln2 rad14 strain, at 50.0 µM, active compounds read high
Method in brief: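 Growth of compound-exposed yeast (cln2 rad14 genotype) measured and expressed as inhibition relative to vehicle.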

[5] = NCI Yeast Anticancer Drug Screen. Data for the bub3 strain (AID 167); conditions: S. cerevisiae bub3 mutant strain, at 50.0 µM, active compounds read high
Method in brief: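 Part of a panel of yeast mutants defective in DNA damage repair or cell cycle regulation. Each strain is grown with compound, and inhibition is calculated relative to solvent-treated cultures.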

[6] = NCI Yeast Anticancer Drug Screen. Data for the mlh1 rad18 strain (AID 175); conditions: S. cerevisiae mlh1 rad18 strain growth inhibition; at 50.0 µM; active compounds read high
Method in brief: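 In this whole-cell yeast screen, a strain with altered DNA damage repair is challenged with compound, and its growth is measured against matched vehicle-treated controls.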

Structure (SMILES)	growth inhibition [1]	growth inhibition [2]	growth inhibition [3]	growth inhibition [4]	growth inhibition [5]	growth inhibition [6]
Cc1ccc(NC(=O)CSc2nnc(Cc3ccccc3)o2)cc1	-15.4%	-4.35%	-18.5%	-20.1%	-3.65%	-25.6%
NC(CSSCC(N)=NCC12CC3CC(CC(C3)C1)C2)=NCC12CC3CC(CC(C3)C1)C2	99.4% (active)	99.5% (active)	99.5% (active)	97.4% (active)	98.8% (active)	99.2% (active)
O=c1[nH][nH]c(=O)c2c1ncn2Cc1ccccc1	34.9%	-17%	1.7%	-49.5%	-14.9%	-25.5%
N#CCCC(CC#N)S(=O)(=O)O (stereo not drawn)	14.3%	1.65%	-7.75%	-54.6%	15.7%	-13.1%
Nc1nnc2c(=O)[nH]cnc2n1	2.25%	-8.8%	-29.2%	-14.4%	-12.2%	-7.35%
O=C(Nc1ccc2ccccc2c1)OC1CCS(=O)(=O)C1 (stereo not drawn)	-0.75%	-3.9%	6.1%	20.4%	-1.8%	-8.25%
COc1cc(NC=O)c2c(c1)SCC(=O)N2	-1.75%	-52.5%	-8.75%	6.7%	6.2%	-6.6%
CCCCCCCCCCCCCC(=O)OCC1OC(n2cc(F)c(=O)[nH]c2=O)C(N)C(OC(=O)CCCCCCCCCCCCC)C1O (stereo not drawn)	27.4%	7.4%	22.5%	35.3%	11.6%	24.1%
Cc1[nH]c2ccccc2c1C1=CC(=O)c2ccccc2C1=O	8.55%	18%	21.6%	2.6%	-1%	13.8%
O=C1c2ccccc2C(=O)N1CCSCCSCCN1C(=O)c2ccccc2C1=O	-3.1%	-13.7%	12.6%	14.6%	-7.15%	10.2%
O=[N+]([O-])C(=C(N1CCCCC1)N1CCCCC1)/C(Cl)=C(\Cl)Br	-31.5%	11.2%	2.7%	-2%	-7.15%	-1.45%
Cc1ccc(N=Nc2ccc(C)cc2NC(=S)Nc2ccccc2)cc1	-11.2%	-0.95%	-12.3%	-20.9%	7.7%	-8.75%
CCC(C)NS(=O)(=O)c1ccc(Cl)cc1 (stereo not drawn)	18.4%	9.55%	6.45%	8.6%	5.85%	3.7%
CC1=NNC(=O)CC1C(O)c1ccc(F)cc1 (stereo not drawn)	-33.5%	1.4%	-10.1%	-2.35%	0%	-1.85%
C=CC(CO)N(CC)CC (stereo not drawn)	9.55%	8.7%	7.25%	13.3%	1.8%	11.3%
COc1ccc(C2(C(OC)OC)NC(=O)NC2=O)cc1 (stereo not drawn)	-26.8%	-4.1%	-8.8%	35.4%	-0.7%	-8.85%
CC1=NNC(=O)C1(C)C	-16.4%	0.7%	-20.6%	26.1%	3.3%	4.55%
O=c1nnc(O)c2ccn(O)cc1-2	-34.6%	-19%	1.65%	-40.1%	-8.95%	-7.4%
Nc1[nH]n(-c2ccccc2)c(=O)c1/C=N/C(=S)N=Nc1c(O)[nH]c2ccccc12	1.5%	-0.3%	41%	1.5%	9.35%	24.8%

Structure (SMILES)	growth inhibition [1]	growth inhibition [2]	growth inhibition [3]	growth inhibition [4]	growth inhibition [5]	growth inhibition [6]
COC(=O)c1ccccc1NC(=O)Nc1ccc(F)c([N+](=O)[O-])c1	3.75%	22.9%	3.15%	0.85%	11.6%	-10.9%
Cn1c(=O)c2c(ncn2CCSS(=O)(=O)O)n(C)c1=O	-20.7%	-17.1%	12.2%	-11.9%	-12%	-28.9%
Cc1ccc(S(=O)c2cccs2)cc1 (stereo not drawn)	2.15%	-28.1%	-49%	-38.9%	-18%	-28.8%
Cc1nc(N)nc(C)c1N=Nc1ccccc1Br	2%	3.75%	2.35%	-42.2%	5.35%	-6.25%
CC(C)=CCC/C(C)=C/C=O	9.1%	2.95%	5.1%	9.6%	7.95%	8.4%
CN(N=Nc1ccc(C#N)cc1)C(C)(C)C	3.3%	-5.3%	6.5%	-5.85%	-2.35%	5.55%
O=C(N/N=C\c1cc(=O)[nH]c(=O)[nH]1)c1ccccc1	-18.1%	-2.95%	-11.5%	-6.75%	-14.2%	2.9%
Nc1ncnc2c1ncn2-c1ccc(N(CCO)CCO)cc1	5.5%	-12.3%	-1.15%	-30.2%	-9.45%	8.35%
N#CC(CC(=O)c1ccccc1)c1ccccc1Cl (stereo not drawn)	17.2%	24.9%	31.3%	17.6%	40.4%	22%
O=C(NC[N+]12CCO[B-]1(c1ccc(Cl)cc1)OCC2)c1ccccc1O (stereo not drawn)	19.2%	0.25%	24.1%	25%	24%	56.3%
N#CC(C(=O)CCc1nc2ccccc2[nH]1)c1nc2ccccc2s1 (stereo not drawn)	6.75%	-3.5%	-9.55%	-17.8%	4.35%	-0.6%
COC(=O)N1C2c3ccccc3C(c3ccccc32)N1C(=O)OC	6%	21.5%	11.3%	-54.8%	32.8%	33.8%
CC(C)=C1CCC/C1=N\Nc1ccc([N+](=O)[O-])cc1[N+](=O)[O-]	-5.9%	-1.35%	0.15%	-25.8%	4.6%	-8.75%
CCOC(=O)/C=C/C(=O)N1CCN(C(=O)/C=C/C(=O)OCC)C(C)C1 (stereo not drawn)	-3.3%	-40.8%	-6.7%	4.25%	-41.5%	-15.9%
COC(=O)c1ccc(C[P+](c2ccccc2)(c2ccccc2)c2ccccc2)cc1	15.5%	7.75%	44.3%	40.2%	0.95%	43.1%
CCOC(=O)c1ccc(NC(=O)Oc2ccc(C=O)cc2OC)cc1	5.7%	5.3%	7.85%	11%	20.1%	7.2%
Cc1cc(=O)c2cc(N=Cc3ccc(N(C)C)cc3)ccc2o1	5.25%	-10.9%	-16.8%	17.1%	0.75%	16.1%
Nn1c(Cc2ccccc2)n[nH]c1=O	10.2%	-13.3%	12.2%	6.55%	-9.4%	-14.2%
OCC[N+]12CCCN1CCC2	-15.4%	-27%	-21.4%	-12.9%	-15.3%	-30.4%

— PubChem BioAssay (NCI)
